# According to ChEMBL document CHEMBL3988442, “University of Dundee, Small-Polar-MMV Screening Library” (2021):
# About 13,000 (27%) of roughly 48,000 compounds showed an effect of 50% or more. This is one part of the list.
# System: Wolbachia pipientis
# Test: Anti-Wolbachia Cell-Based Screen
# Type: functional
# Set-up: scale not given: in the data most compounds retested in dose-response had high values
# Settings: 5 µM
row,SMILES,Percent Effect
1,CSC(C)C(=O)NS(=O)(=O)CCc1ccccc1 (stereo not given),-7.68%
2,CC(=O)NCCC(=O)N(C/C=C/c1ccccc1)CCO,2.612%
3,Cc1noc(CNc2ccc(C(=O)N3CCCC(C)C3)cc2C)n1 (stereo not given),71.8%
4,COc1ccc(C2CC(=O)NCc3nc4ccccn4c32)cn1 (stereo not given),-7.087%
5,O=C(CSc1ccncc1)N1C[C@H]2CC[C@@H]1CN(Cc1cccnc1)C2,5.846%
6,COCCN1CCN(CC(O)c2cc(OC)ccc2OC)CC1 (stereo not given),7.391%
7,CN(Cc1nnc(-c2ccco2)o1)Cc1nc2c(s1)CCCC2,-12.52%
8,CCC1(C(=O)O)CCCN(C(=O)c2ccc(O)c(Cl)c2)C1 (stereo not given),-6.141%
9,Cc1nc[nH]c1C(=O)N1CCC2(CC1)CN(CCN(C)C)C(=O)O2,0.5324%
10,CN1CCC2(CC1)CN(C(=O)c1cccnc1)c1ccc(Cl)cc12,127.2%
11,COc1ccc(-c2noc(CN3CC(n4cc(C)cn4)C3)n2)cc1,101.6%
12,O=C([C@H]1COC[C@H]2CN(Cc3ccco3)C[C@H]21)N1CCCO1,-9.766%
13,COCCN(CCOC)C(=O)c1ccn(-c2ccccc2Cl)n1,2.098%
14,OC(CN1CCCCCCC1)c1ccc(F)cc1 (stereo not given),-2.886%
15,CCOC(=O)N1CCN(C(=O)Cc2c(C)nc(C)[nH]c2=O)CC1,-14.69%
16,O=C(CCn1cc(Cl)cn1)N1CCC2(CC1)[C@H](O)C[C@@H]2OCCO,-14.25%
17,CCCC1CN(CCOc2ccccc2)C(=O)c2cccnc2O1 (stereo not given),157.7%
18,CC(C)c1nc(CN(C)C2CCN(Cc3nc(C4CC4)no3)C2)no1 (stereo not given),-21.22%
19,Cc1cccc(NC(=O)C2CCc3ccccc3N2)c1.Cl (stereo not given),2.596%
20,O=C(O)C(F)(F)F.O=C(O)C(F)(F)F.O=C(c1ccncc1)N1CCOC2(COCCN(c3cccnc3)C2)C1 (stereo not given),-8.352%
21,CC(O)CN1CCC(CN(C)Cc2cccc(C#N)c2)CC1 (stereo not given),-3.336%
22,Cl.Cn1ccnc1N1CCN(C(=O)Cc2ccccc2)CC1,103.6%
23,N#Cc1cccnc1N1CCCN(C(=O)CCn2cccn2)CC1,107%
24,COCCn1cc(C(=O)N2CCCC2c2ccncc2)c2ccccc21 (stereo not given),12.21%
25,NCC(=O)N1CCCCC1c1ccc(F)cc1 (stereo not given),-11.61%
26,O=C(NCCc1nnc[nH]1)Nc1cccc(SC(F)F)c1,-17.31%
27,CC(O)CC(C)(C)CNC(=O)NCc1cccc(-n2ccnc2)c1 (stereo not given),13.1%

row,SMILES,Percent Effect
1,COc1nonc1NCn1nc(C)cc1C,152%
2,CCc1cnc(C)nc1NCCC(=O)N1CCC(C)CC1,-0.3722%
3,O=C(Cn1ccc2ccccc21)N1CCC(Oc2cnccn2)CC1,0.2299%
4,CC(=O)N1CCN(C(=O)Nc2ccccc2)CC2(CC(=O)N(C)C2)C1 (stereo not given),-20.73%
5,CCCN1CCN(C(=O)c2cc[nH]n2)[C@H]2CS(=O)(=O)C[C@H]21,3.177%
6,Cc1ccc(C(=O)N2CCc3ncnc(C)c3CC2)cc1F,4.805%
7,COc1ccc(CCNC(=O)CC(NC(N)=O)c2ccccc2)cc1 (stereo not given),5.015%
8,CCC(=O)N1CCC2(CC1)C(=O)N(C)CCN2Cc1csc(C)n1.O=C(O)C(F)(F)F,115.6%
9,Cc1ccc(C2CN(Cc3cnc(-c4cccnc4)s3)CCO2)o1 (stereo not given),6.287%
10,COCCOc1ncccc1C(=O)Nc1c(C)cnn1CC1CC1,-11.28%
11,CC(C)NC(=O)CS(=O)(=O)c1cc2c(cc1Cl)OCCO2,-3.378%
12,O=C(O)C(F)(F)F.O=C(O)C(F)(F)F.O=C([C@H]1CN(Cc2nccs2)C[C@H]2OCC[C@@H]12)N1CCCCO1,-13.3%
13,Cc1nn(C)c(N2CCOCC2)c1CNCc1ccc2c(c1)OCO2,96.35%
14,Cc1cc(NC(=O)CNC(C)(C)c2nc(C)c(C)s2)no1,-14.55%
15,CCOc1ccc(C(=O)N2C[C@H]3CC[C@@H]2CN(C(=O)C2CCC2)C3)cc1,-22.33%
16,CC(NCc1ccccc1Br)c1ccc2[nH]c(=O)[nH]c2c1 (stereo not given),-2.776%
17,Cn1cc(CN2CCCC3(CCN(C(=O)c4ccccn4)C3)C2)cn1.O=C(O)C(F)(F)F.O=C(O)C(F)(F)F.O=C(O)C(F)(F)F (stereo not given),5.668%
18,CCc1nc(C2CCCN(C(=O)c3c[nH]c(C(C)C)n3)C2)no1 (stereo not given),7.02%
19,CC(C)[C@@H]1CN(C(=O)CN(C)Cc2ccc(F)cc2)C[C@H]1C(=O)O,-17.02%
20,COc1ncccc1CN1Cc2nnn(C)c2C(COCC2CC2)C1.O=C(O)C(F)(F)F.O=C(O)C(F)(F)F (stereo not given),-15.9%
21,Cc1cccc(CN2CCCC(O)(CNCc3ncccc3C)C2=O)c1 (stereo not given),4.315%
22,COc1cccc([C@H]2CN(C(=O)c3scc4c3CCCC4)C[C@@H]2N)c1,-10.32%
23,COc1ccc(CN2C[C@@H]3CN(Cc4cccnc4)CCO[C@@H]3C2)cc1.O=C(O)C(F)(F)F.O=C(O)C(F)(F)F.O=C(O)C(F)(F)F,13.72%
24,CC(C)c1ccc(-n2cc(O)c(C(=O)N3CCC(C(N)=O)CC3)n2)cc1,-5.795%
25,Cc1ccccc1-c1cc(NC(=O)NC2CC2)n(CCO)n1,-65.06%
26,O=C(c1n[nH]c2c1CCN(Cc1nccs1)C2)N1CCOCC1,14.04%
27,Cc1cc(C)n(CC2CCCN2CC(=O)N(C)C)n1 (stereo not given),-0.9617%

row,SMILES,Percent Effect
1,NC(=O)N1CCCN(CCc2nc(-c3cccc(Cl)c3)no2)CC1,5.099%
2,Cc1cccc(CN2CCc3ncnc(NC4CCC4)c3CC2)n1.O=C(O)C(F)(F)F.O=C(O)C(F)(F)F,78.48%
3,CCOC(=O)C1CCN(Cc2c(O)ccc3oc4c(c23)CCCC4)CC1,10.57%
4,CS(=O)(=O)N1C[C@H]2CCCN(Cc3cccs3)[C@H]2C1.O=C(O)C(F)(F)F,3.048%
5,Cc1nc(C2CCCN2C(=O)c2ccc(=O)n(C)n2)no1 (stereo not given),4.232%
6,CS(=O)(=O)N1C[C@@H]2CC[C@H](C1)N(C(=O)Cn1ccc3ccccc31)C2,-4.366%
7,COc1ccc(C(C#N)NC(=O)Cc2ccc(F)c(F)c2)c(OC)c1 (stereo not given),86.82%
8,CN(C)c1nc(CNC(=O)NC2COc3ccccc32)cs1 (stereo not given),-3.429%
9,O=C(Nc1ccccc1)c1ccc(NCc2ccncc2)nn1,-22.46%
10,CN(CCc1ncnn1-c1ccccc1Cl)C1CCS(=O)(=O)C1 (stereo not given),107.4%
11,NC(=O)CC1CCN(c2ncnc3cccc(F)c23)CC1,0.8232%
12,CCCn1cc(C(=O)NCCc2ccc3c(c2)OCO3)c(C)n1,-4.07%
13,Cc1cncc(C(=O)NCC2COCc3c(C)nnn3C2)c1 (stereo not given),-1.908%
14,Cc1nnc(CN(C)C2CCN(Cc3nnc(C4CCC4)o3)C2)n1C (stereo not given),92.95%
15,CNC(=O)c1cc2c(nc1N(C)C)CCN(c1ncc(C)cn1)CC2.O=C(O)C(F)(F)F,101.6%
16,Cc1ccc(C(=O)Nc2nnc(CC(C)C)s2)c(-n2cnnn2)c1C,125.4%
17,Cc1ncc(-c2ccccn2)c(CCNC(=O)CCC2CCCO2)n1 (stereo not given),93.7%
18,CCN1C(=O)CC[C@]12CC[C@@H](NC(=O)c1cc(C)on1)CC2,-41.62%
19,CN1CC(C(=O)N2CCN(c3cccc(Cl)c3)C(=O)C2)NC1=O (stereo not given),98.1%
20,O=C(c1cc(=O)[nH][nH]1)N1CCCC2(CCC(=O)N(C3CCCC3)C2)C1 (stereo not given),-4.852%
21,COc1cccc(S(=O)(=O)N2CCCc3c(OC)nn(C)c3C2)c1,-0.459%
22,CCN(CC)c1ccc(C(=O)NCC2(C(N)=O)CCOCC2)cn1,-5.685%
23,N#CCCn1nc(C(F)(F)F)c2c1CCC2,109.3%
24,CN(c1ccc(C(=O)NCCCN2CCOCC2)c(Cl)c1)S(C)(=O)=O,-4.637%
25,O=C(NCCc1ccccc1)NCCN1CCC(c2cccs2)CC1,129.5%
26,COC(=O)c1ccc(Cl)c(NS(=O)(=O)c2cn(C)cn2)c1,1.86%
27,Cc1ccc(N2CC[C@]3(O)CCN(CCN4CCCC4=O)C[C@@H]3C2)nn1,-23.37%

row,SMILES,Percent Effect
1,Cc1cccc(NC(=O)CCNCc2c(C)nn(C)c2N(C)C)n1,-6.985%
2,FC(F)(F)CCc1ccnc(N2CCN(Cc3ccncc3)CC2)n1,-2.758%
3,O=S(=O)(Cc1c(F)cccc1Cl)NCCCN1CCCCCC1,1.36%
4,O=C(O)C(F)(F)F.O=C1N(CC2CC2)CCC12CCCN(c1ncc(F)cn1)C2 (stereo not given),107.4%
5,Cc1cccc(C(=O)Nc2cccc3c2C(=O)NC3)n1,-5.114%
6,CC1CN(CC(=O)Nc2nncs2)CCN1c1nccs1 (stereo not given),-0.151%
7,CCOC(=O)CN(CC(F)(F)F)C(=O)c1nc(C)n2ccccc12,-24.45%
8,Cc1cc(F)ccc1CNCc1cccc(C(=O)N2CCCC2)c1,100.5%
9,COCC(=O)N(Cc1cccc(C)c1)Cc1ccccc1OC,-10.99%
10,OCCC1CN(c2ncnc3[nH]cnc23)CCN1Cc1ccccc1F (stereo not given),-3.014%
11,CN(C)c1ccc(C(=O)NCC2(c3ccccc3)CCOCC2)cc1,9.489%
12,CC(=O)NCCC1CCCCN1S(=O)(=O)c1cccc(Cl)c1 (stereo not given),153.7%
13,COCc1cc(C[C@@H]2CC[C@H](O)[C@@H](CN(CC(C)C)CC(C)C)O2)no1,-3.447%
14,COc1cc(CNCc2ccnc(N3CCOCC3)c2)cc(Cl)c1OC,-1.055%
15,Cc1ncc(C)c(N2CCCC(CO)(Cc3cccc(Cl)c3)C2)n1 (stereo not given),-4.145%
16,O=C(c1cccc(-n2cccn2)c1)N1CCCOC(CN2CCCC2)C1 (stereo not given),2.221%
17,O=C(c1cncnc1)N1CCCC(c2nccs2)C1 (stereo not given),117.1%
18,CC(=O)N1CC[C@H]2OCC[C@@]2(C(=O)NCc2cnc(C)cn2)C1,98.12%
19,Cn1ccc2cc(CC3COCCN(C(=O)c4ccccn4)C3)ccc21 (stereo not given),118.8%
20,CC(C)Nc1cccc(CNC(=O)N2CCC[C@@H]2CO)c1,-12.14%
21,Cc1cnn(C2CN(Cc3nnc(-c4ccccc4Cl)o3)C2)c1,0.6902%
22,Cc1ccc(-c2nc(CNC(C)CCO)[nH]c2-c2ccccn2)cc1 (stereo not given),0.0278%
23,Cc1ccc(NC(=O)CNC(C)CN2CCOCC2)c(F)c1 (stereo not given),11.35%
24,COc1cccc(CNCc2nnc3n2CC(C(F)(F)F)CC3)c1 (stereo not given),-16.12%
